Hits are enriched below; roughly 0.71% of the tested compounds scored in any of these assays.
CBFb-RUNX1 inh: inhibitors of human CBF-beta and RUNX1 interaction; 230,000 tested, under 10 active; AID 1477; Q01196+Q13951; Potency, µM (titrated, usually from 59.8 µM), without a hit: at the top dose activity, negative = inhibition, actives largely listed as inhibitors; AlphaScreen CBFb-His/RUNX1-biotin binding, biochemical; further: % of control where 0% means no effect
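CBF-beta (His) and RUNX1 (biotin), 30 nM each; 20 min preassociation; + compound, 15 min; + beads 50 ng each (Ni, streptavidin), 90 min; RT; AlphaScreen read.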
Epigenetic derep: regulators of epigenetic silencing causing reporter derepression in mouse cells; 280,000 compounds, 0.2% hits; murine LDR cells, GFP reporter derepression, 30 h; AID 1865; Potency, µM (highest dose often 53.9 µM), without a hit: top-dose GFP activation, most hits filed as activators; further: potency means the concentration at half of the fitted maximal effect; % of control where 0% means no effect; nearly all actives have a fitted effect of over 60% in size
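In this reporter-derepression format, murine cells bearing a silenced integrated CMV-GFP locus incubate with test compound (30 h, 37 C), then are washed and imaged; fluorescent objects of 20–120 um count as induced cells.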
TRb SRC2 PPI: disrupts binding of human TR beta to SRC2. P10828. TRbeta-SRC2 peptide binding, fluorescence polarization; receptor liganded with 1 µM T3. Potency, µM (doses to about 106 µM), for inactives: at the top dose activity change, negative = inhibition, most hits filed as inhibitors. 280,000 compounds, 0.065% hits;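 further: potency means the concentration at half of the fitted maximal effect; plate controls were bound peptide for no effect and peptide without receptor for full effect; nearly all actives have a fitted effect of over 50% in size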
Target sequence (P10828 whole entry, looked up): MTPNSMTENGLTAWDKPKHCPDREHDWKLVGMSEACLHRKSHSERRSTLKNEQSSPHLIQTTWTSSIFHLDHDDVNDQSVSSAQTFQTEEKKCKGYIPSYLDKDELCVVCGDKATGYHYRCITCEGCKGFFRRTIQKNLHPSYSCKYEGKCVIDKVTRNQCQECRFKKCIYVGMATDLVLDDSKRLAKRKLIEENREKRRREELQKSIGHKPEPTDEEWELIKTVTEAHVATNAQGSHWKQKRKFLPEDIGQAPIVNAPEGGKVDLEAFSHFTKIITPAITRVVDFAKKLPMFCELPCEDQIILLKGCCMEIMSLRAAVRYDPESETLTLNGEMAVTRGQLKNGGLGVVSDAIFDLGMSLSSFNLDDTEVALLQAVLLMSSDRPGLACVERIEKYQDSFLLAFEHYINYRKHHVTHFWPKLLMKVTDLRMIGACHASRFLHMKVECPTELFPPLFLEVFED
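Human TRb LBD (0.6 uM) plus Texas Red-labeled SRC2 peptide (20 nM), 1uM T3, 5% DMSO, 5 hr at ambient temperature. Decreased polarization (555/632 nm) flags inhibition; data normalized to free and bound peptide controls.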
GoLoco inh red: RGS12 GoLoco-Gai1 interaction inhibition; P63096; Gai1:RGS12 GoLoco peptide FP, rhodamine, 10 min; Potency, µM (highest dose often 61.6 µM), for inactives: top-dose activity, negative = inhibition, usual class: inhibitors; 230,000 compounds, 0.44% hits; AID 880; active means well fitted inhibition curve with a large enough effect, not every such curve was filed as active; inactive means no such curve, though single readings can be large or run the other way; further: potency means the concentration at half of the fitted maximal effect; on the % scale 0 is the no-effect control and ±100 the full control effect; nearly all actives have a fitted effect of over 30% in size
Target sequence (P63096 whole entry, looked up): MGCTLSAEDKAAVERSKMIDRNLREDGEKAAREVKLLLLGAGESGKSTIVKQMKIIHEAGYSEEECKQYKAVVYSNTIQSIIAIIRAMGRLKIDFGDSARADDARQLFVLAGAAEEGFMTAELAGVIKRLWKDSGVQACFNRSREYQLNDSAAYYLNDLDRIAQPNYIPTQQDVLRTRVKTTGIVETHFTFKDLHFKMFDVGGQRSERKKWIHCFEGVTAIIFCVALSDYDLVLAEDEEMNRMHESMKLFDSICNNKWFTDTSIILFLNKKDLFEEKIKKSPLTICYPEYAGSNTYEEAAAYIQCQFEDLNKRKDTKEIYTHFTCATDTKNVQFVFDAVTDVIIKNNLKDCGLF
TR SRC2 fluor cs: Texas Red fluorescence interference in TRb-SRC2 counter-screen. 280,000 compounds, 0.29% hits. TRb/SRC2 Texas Red total fluorescence interference. AID 1479. Potency, µM (doses to about 106 µM), without a hit: top-dose fluorescence change, negative = quenching; active means well fitted curve in either direction with a large enough effect; inconclusive means small, poorly fitted or top-dose-only effect; further: potency means the concentration at half of the fitted maximal effect; on the % scale 0 is the no-effect control and ±100 the full control effect
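Human TRb ligand-binding domain at 0.6 uM with 20 nM Texas Red SRC2 peptide in Tris buffer containing 1 uM T3 and 5% DMSO, incubated with compound 5 h at ambient temperature. Total fluorescence (555/632 nm) calculated as parallel + 2 × perpendicular.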
The depositor's hits bear a star; ? = inconclusive; · = not tested or not shown; ! = not confirmed by another sample; [ ] = remark or other dose. Unless noted, the call rests on the fitted dose curve; in most records, active means well fitted curve in the direction sought with a large enough effect; inconclusive means small, poorly fitted or top-dose-only effect, or another doubt; inactive means no such curve, though single readings can be large; an effect the other way counts as inactive or inconclusive.

SMILES	CBFb-RUNX1 inh	Epigenetic derep	TRb SRC2 PPI	GoLoco inh red	TR SRC2 fluor cs
O=C(O)[C@H](Cc1c[nH]c2ccccc12)N1C(=O)C2=CCCC=C2C1=O	2.0%	·	-2.6%	·	-19.5%
Cc1ccc(C(=O)c2ccccc2)cc1	·	·	5.3%[201 µM]	·	3.0%[201 µM]
Cc1ccc2c(c1)C1C=CCC1C(C(=O)O)N2 (centres undefined)	·	0.0%	-9.2%	40.3%	-26.7%
CN1/C(=C\C=C2/SC(=S)N(CC(=O)O)C2=O)C(C)(C)c2ccccc21	?	1.1%	?	-144.4%	44.7µM*[fluorescent]
Cc1ccc(/C=C(\C#N)C(=O)Nc2ccc(Br)cc2)o1	·	22.4µM*	2.9%	·	4.0%
Cc1cc(C)cc(NC(=O)/C=C/c2ccc([N+](=O)[O-])s2)c1	-8.5%	8.0%	-0.7%	12.6%	-3.1%
Cc1nc(N=Nc2cc(S(=O)(=O)O)c3cc([N+](=O)[O-])cc(S(=O)(=O)O)c3c2)c(COP(=O)(O)O)c(C=O)c1O	-24.6%[21.7 µM]	1.1%	10.9%	6.7%	28.2µM*[quencher]
CCCCC/C=C\C/C=C\C/C=C\C/C=C\CCCC(=O)O[C@@H](CO)COCCCCCCCCCCCCCCCC	-11.1%	0.8%	-2.3%	3.7%	0.2%
O=C(Cn1c2[n+](c3ccc(C(F)(F)F)cc31)CCCCC2)Nc1ccc(Br)cc1	5.4%	5.2%	14.8%	17.8µM*	-2.7%
COC(=O)C1=C(C(=O)OC)[C@@H]2Nc3ccccc3[C@@]23C[C@@H](C(=O)OC)N(S(=O)(=O)c2ccc(Br)cc2)C3=N1	-10.7%[13.1 µM]	·	8.7%[11.2 µM]	-2.2%[14.2 µM]	-5.2%[11.2 µM]
COc1cc(/C=N/NC(=O)c2cc(-c3ccccc3)n[nH]2)cc(OC)c1OC	·	4.1%	·	·	·
COc1cccc2c1C(=O)c1c(O)c3c(c(O)c1C2=O)C[C@@](O)(C(=O)CO)C[C@@H]3OC1C[C@@H](N)[C@H](O)[C@H](C)O1 (some centres undefined)	-25.3%	2.1%	14.1µM*	3.55µM*	39.8µM*[fluorescent]
COCCCNc1c2c3c(cccc3[nH]c1=O)C(=O)c1ccccc1-2	?	?	?	4.47µM*	?
CC1Cc2cc(S(=O)(=O)NCc3ccccc3Cl)ccc2N1C(=O)C1CCC1 (centres undefined)	·	-1.2%	-1.1%	·	-28.9%
CCOc1ccc(C(=O)Nc2ccc(C(=O)OCc3cc(=O)n4c(C)csc4n3)cc2)cc1	·	3.6%	13.3%	·	-4.1%
CCN1C(=O)/C(=C/C=C2/Sc3ccccc3N2CCO)SC1=S	-12.7%	0.4%	-16.5%	241.1%	21.7%
Cc1c(OC(=O)c2ccc([N+](=O)[O-])cc2)c2c(c[n+]1C)COC(C)(C)OC2	1.6%	-1.2%	-10.8%	12.6µM*	-1.0%
Cc1ccc(OCC(=O)N(Cc2ccco2)Cc2ccco2)cc1	·	0.2%	-12.4%	·	0.4%
O=[N+]([O-])c1ccc(O)cc1C(F)(F)F	·	·	-8.7%[201 µM]	·	1.3%[201 µM]
CC[C@H](C)[C@H](NC(=O)[C@H](CCCNC(=N)N)NC(=O)[C@@H](NC(=O)[C@H](CCCNC(=N)N)NC(=O)[C@H](CCCCN)NC(=O)[C@H](CCCNC(=N)N)NC(=O)[C@@H](NC(=O)[C@H](CC(N)=O)NC(=O)[C@@H](N)CS)[C@@H](C)O)[C@@H](C)CC)C(=O)N[C@@H](CCC(N)=O)C(=O)N[C@@H](CCCNC(=N)N)C(=O)NCC(=O)N1CCC[C@H]1C(=O)NCC(=O)N[C@@H](CCCNC(=N)N)C(=O)N[C@@H](C)C(=O)N[C@@H](Cc1ccccc1)C(=O)N[C@H](C(=O)N[C@H](C(=O)N[C@H](C(=O)NCC(=O)N[C@@H](CCCCN)C(=O)O)[C@@H](C)CC)[C@@H](C)O)C(C)C	12.4%	·	5.6%	·	-2.7%
CCn1c(=O)c(=O)[nH]c2cc(C(=O)NC3CCCc4ccccc43)ccc21 (centres undefined)	-3.7%	4.8%	11.1%	205.3%	39.8µM*[fluorescent]
Cn1c(=O)c(Nc2ccc(Cl)cc2)c2c3c(cccc31)C(=O)c1ccccc1-2	0.5%	?	-5.7%	14.1µM*	3.3%
COc1ccc(N=C2NC(=O)S/C2=C\c2ccc(N(C)C)cc2)cc1	-5.4%	?	31.6µM*	-96.2%	50.1µM*[fluorescent]
CCN1/C(=C/c2ccc3cc(C)ccc3[n+]2CC)Sc2cc(C)c(C)cc21	-4.6%	25.1µM*	-2.8%	216.7%	0.6%
O=C(O)[C@@H]1[C@@H]2C[C@H]([C@@H](Br)[C@H]2N2C(=O)CCC2=O)[C@@H]1C(=O)O	·	·	·	-0.7%[14.2 µM]	·
SMILES	CBFb-RUNX1 inh	Epigenetic derep	TRb SRC2 PPI	GoLoco inh red	TR SRC2 fluor cs
COc1ccc(N2CCN(C(CNC(=O)C(=O)NCc3cccnc3)c3cccnc3)CC2)cc1 (centres undefined)	·	0.0%	-19.6%	·	56.2µM*[quencher]
c1ccc(-c2ccc(N3CCCC4(CCNCC4)C3)cc2)cc1	·	·	·	8.0%	·
C[C@H]1CC2[C@@H]3CCC4=CC(=O)C=C[C@]4(C)[C@@]3(Cl)[C@@H](O)C[C@]2(C)[C@@]1(O)C(=O)CO (some centres undefined)	3.9%	-1.2%	-3.8%	13.5%	-0.6%
CC(=O)Nc1cc(OC(C)=O)c2nonc2c1OC(C)=O	·	8.7%	1.58µM*	-15.5%	-22.2%
COCCCNC(=O)C1CCN(C(=O)c2cnn(-c3ccccc3)c2-n2cccc2)CC1	·	-5.9%	2.9%	·	0.9%
CCOc1cc(/C=N\Nc2ccc([N+](=O)[O-])cc2)ccc1OCC(=O)Nc1ccc(C)c(C)c1	1.0%	?	4.5%	9.5%	-1.1%
COc1cc(C(=O)Nc2ccccc2-c2nc(-c3ccccc3)no2)cc(OC)c1OC	·	0.631µM*	-3.0%	·	-2.3%
N#C/C(=C/c1ccc(O)cc1)c1nc(-c2ccc(-c3ccccc3)cc2)cs1	·	11.2µM*	1.3%	·	-14.3%
c1ccc(-c2cn(-c3ccccc3)c3[n+]2CCS3)cc1	15.5%	-1.1%	-1.3%	-12.9%	-0.7%
CN(C)C(=O)/N=N/C(=O)N(C)C	0.5%	0.0%	5.0%	-14.0%	-0.3%
CCN(CC)CCNC(=O)c1ccc(Cc2nc3ccccc3[nH]2)cc1	·	7.1%	·	·	·
COn1cnnc1-c1ccccc1	7.7%	-2.0%	-2.2%	8.91µM*	-3.6%
COc1ccc(C(NC(C)=O)c2ccc3cccnc3c2O)c(OC)c1 (centres undefined)	-15.5%	?	-4.9%	-5.8%	0.7%
CCC(=O)NC(c1cccs1)c1ccc2cccnc2c1O (centres undefined)	-11.5%	3.98µM*	4.5%	-2.4%	-2.6%
CC1Cc2cc(S(=O)(=O)NCc3ccc(N(C)C)cc3)ccc2N1C(=O)C1CCC1 (centres undefined)	·	-1.2%	-11.3%	·	22.4µM*[quencher]
Oc1cc(O)cc(/C=C/c2ccc(O)c(O)c2)c1	?	1.1%	?	6.5%	50.1µM*![quencher]
O=S(=O)(Nc1ccc(-c2ccc(N3CCCCCC3)nn2)cc1)c1cccc(C(F)(F)F)c1	·	0.0%	-10.3%	·	3162µM*[quencher]
CCN(C(=O)CSc1nnc(-c2cc3occc3n2C)n1-c1ccccc1C)c1ccccc1	·	0.0%	-20.6%	·	79.4µM*[quencher]
N#CCCn1c(=O)c(-c2ccc(Cl)cc2)nc2cnc(N3CCNCC3)nc21	·	·	·	-21.8%	·
CN(C)c1ccc2c(-c3ccccc3)c3ccc(=[N+](C)C)cc-3oc2c1	·	·	0.1µM*	·	0.891µM*[fluorescent]
O=C(O)c1ccc2c3c(ncnc13)-c1ccccc1C2=O	-3.3%	-1.3%	-13.3%	17.8µM*	4.4%
CC(=O)OCCn1c(C)[n+](CCOC(C)=O)c2cc(Cl)c(Cl)cc21	2.2%	-0.3%	5.0%	12.6µM*	2.7%
COc1cc(C/C=C\c2ccccc2)c(OC)cc1O	?	1.1%	7.0%	-1.9%	-2.5%
CC[n+]1c(C=C2C=C(C)OC(C)=C2)sc2ccccc21	1.1%	7.94µM*	-6.9%	63.5%	-4.2%
CC(C)C(=O)NC(c1ccco1)c1ccc2cccnc2c1O (centres undefined)	-12.5%	3.55µM*	-4.6%	0.1%	3.3%
COc1ccc(C2c3cc(OC)c(OC)cc3Cc3c4cc(OC)c(OC)cc4cc[n+]32)cc1OC (centres undefined)	-9.2%	7.9%	4.6%	4.7%	-1.6%
CCN(CC)c1ccc(NC(=O)C(NS(=O)(=O)c2cccs2)C(C)C)c(C)c1 (centres undefined)	·	-2.8%	-18.2%[53 µM]	·	4.47µM*[quencher]
